As a reminder, the inhibition is the change of the read-out against control, counted positive when it falls. For orientation: viability means a read-out of living cells in per cent, often relative to untreated cells.

This is an account of results in PubChem BioAssay.

Each structure is given as a SMILES string. Values joined by “and” are separate entries in the source; they are usually repeats but may differ in a detail not shown here. Equal values may be shown once. Inconclusive results are not listed. For some assays here: Potency and affinity values are given separately. Active and inactive are the calls of the source.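 The calls were made as follows, unless noted: active = compounds whose cell count with miR-34 switched on is under 0.7 times the count with it off; inactive = the rest.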

In experiment [1] the target is ATP-dependent translocase ABCB1 (Homo sapiens) (UniProt P08183). The experiment can be described thus: P-glycoprotein substrate transport blockade – cell-based (AID 377; in the data active = fluorescence slope change above about 50%). The settings on record: MDR1-expressing cells, fluorescent substrate accumulation slope; stronger effect = higher value; concentration not given here.
Chain of ATP-dependent translocase ABCB1 (Homo sapiens) (P08183 whole entry, looked up): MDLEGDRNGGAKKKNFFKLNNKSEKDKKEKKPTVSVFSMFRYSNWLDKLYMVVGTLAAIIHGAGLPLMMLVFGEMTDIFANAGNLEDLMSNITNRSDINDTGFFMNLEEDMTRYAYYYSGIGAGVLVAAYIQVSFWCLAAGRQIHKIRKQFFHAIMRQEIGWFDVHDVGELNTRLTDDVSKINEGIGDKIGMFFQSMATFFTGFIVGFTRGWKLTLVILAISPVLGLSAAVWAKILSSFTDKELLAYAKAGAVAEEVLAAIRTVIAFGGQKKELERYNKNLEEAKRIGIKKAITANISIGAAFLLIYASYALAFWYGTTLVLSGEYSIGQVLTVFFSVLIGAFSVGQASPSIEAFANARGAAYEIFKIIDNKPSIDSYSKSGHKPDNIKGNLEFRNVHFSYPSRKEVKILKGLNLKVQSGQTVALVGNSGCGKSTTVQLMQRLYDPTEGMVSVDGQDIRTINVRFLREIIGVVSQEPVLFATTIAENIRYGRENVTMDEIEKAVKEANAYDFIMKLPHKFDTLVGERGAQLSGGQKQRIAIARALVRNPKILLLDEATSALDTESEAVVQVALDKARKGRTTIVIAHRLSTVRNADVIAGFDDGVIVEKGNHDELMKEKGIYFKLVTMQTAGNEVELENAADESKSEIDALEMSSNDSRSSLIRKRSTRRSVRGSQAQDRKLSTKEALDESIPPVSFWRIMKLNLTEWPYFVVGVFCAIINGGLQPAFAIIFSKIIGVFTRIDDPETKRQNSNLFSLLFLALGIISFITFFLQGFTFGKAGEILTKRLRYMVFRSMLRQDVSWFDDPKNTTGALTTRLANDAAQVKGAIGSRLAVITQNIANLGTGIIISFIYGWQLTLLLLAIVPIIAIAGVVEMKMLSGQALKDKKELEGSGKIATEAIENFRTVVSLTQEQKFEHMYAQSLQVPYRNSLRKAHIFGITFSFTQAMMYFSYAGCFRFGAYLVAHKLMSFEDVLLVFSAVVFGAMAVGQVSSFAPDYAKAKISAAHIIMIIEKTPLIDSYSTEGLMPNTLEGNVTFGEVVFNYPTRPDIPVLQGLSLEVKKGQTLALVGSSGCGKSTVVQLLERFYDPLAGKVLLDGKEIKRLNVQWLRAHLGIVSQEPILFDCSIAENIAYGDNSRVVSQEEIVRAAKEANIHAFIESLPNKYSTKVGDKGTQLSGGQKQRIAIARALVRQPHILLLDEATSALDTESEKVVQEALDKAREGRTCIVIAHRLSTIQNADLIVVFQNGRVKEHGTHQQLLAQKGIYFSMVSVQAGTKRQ
Experiment [2] can be described thus: blockers of polyQ-driven CASP3 activation – cell-based (AID 1583). The settings on record: polyglutamine-induced caspase-3 activation, cell assay; stronger effect = higher value;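 tested at 10 µM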.
Experiment [3] can be described thus: yeast 75Q aggregation reduction – 75Q-TubU reporter (AID 1593). The conditions noted are these: Yeast 75Q polyglutamine aggregation reporter.
The nature of experiment [4]: restoration of touch response, mutant HTT neurons – whole organism, C. elegans mechanosensory neurons, N-terminal huntingtin (AID 1599). The settings on record: C. elegans polyQ-huntingtin mechanosensory neurons, stronger effect = higher value.
Experiment [5] is described as follows: blockers of cytochrome c efflux from mitochondria – biochemical, purified mitochondria (AID 1603).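 Also: mouse liver mitochondria challenged with calcium chloride; signal normalized to the plate average as 100%.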 The conditions noted are these: stronger effect = lower value.
Experiment [6] can be described thus: polyglutamine aggregate formation blockers (AID 1604). The conditions noted are these: polyglutamine-induced protein aggregation inhibition assay; stronger effect = higher value; tested at 2.5 µM.
The nature of experiment [7]: rescue of PC12 cells from polyQ htt toxicity – LDH release (AID 1610). The settings on record: PC12 mutant huntingtin toxicity, final LDH at 4 uM, stronger effect = lower value. On the technique in general: Release of lactate dehydrogenase indicates damage to the cell membrane.
Experiment [8] can be described thus: glutamate transport activators, MN-1 cells, MN-1 cell line (AID 1612).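 Also: tested at 1 µM final; 0% = mean of DMSO vehicle wells on each plate; positive means more glutamate uptake than control and negative means less.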 The conditions noted are these: MN-1 motor neuron cells, stronger effect = higher value.
Experiment [9] in a line: 75Q-TubH aggregate inhibition, S. cerevisiae, yeast (AID 1616). The conditions noted are these: S. cerevisiae 75Q-TubH polyglutamine aggregation suppression; stronger effect = higher value.
Experiment [10] is described as follows: compounds altering viability of human ES cells (AID 493140; call rule not given here;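 also: cells exposed to compounds for four days before counting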). The settings on record: human embryonic stem cell survival screen; stronger effect = higher value.
Experiment [11] is described as follows: P. berghei load reduction in hepatocytes – cell-based, HepG2, luciferase luminescence, HepG2 viability, primary screen (AID 624349; in the data active = parasite load remaining mostly below about 12%, no sharp cut-off; inactive = mostly above about 10%;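 also: 100% = mean of DMSO negative control wells on the same plate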). The conditions noted are these: P. berghei liver stage in HepG2, luciferase luminescence, concentration not given here; parasite load remaining: stronger effect = lower value; viability: measured here: HepG2 viability without parasites.

Experiment [12] addresses 6-phosphogluconate dehydrogenase, decarboxylating (Homo sapiens) (UniProt P52209). The experiment can be described thus: inhibition of human phosphogluconate dehydrogenase – biochemical, recombinant enzyme, NADPH absorbance, primary screen (AID 1159550;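 active = at least 20% inhibition of 6-phosphogluconate dehydrogenase activity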). The conditions noted are these: recombinant 6PGD, NADPH absorbance 341 nm; at 10 µM; stronger effect = higher value.
Experiment [13] in a line: viability loss with induced miR-34 in A549 – imaging, A549 dox-inducible miR-34, nuclei and caspase counts, primary screen (AID 1347080). The conditions noted are these: A549 miR-34 inducible, Hoechst nuclei count, 48 h.
Experiment [14] is described as follows: MELAS cybrid and Rieske KO viability enhancers – cell-based, MELAS cybrids, Rieske KO mouse fibroblasts, CellTiter-Glo, primary screen (AID 1508586;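 active = mean z-score across replicates of 1.96 or higher in either the MELAS or the Rieske mutant cell line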;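 also: z relative to plate mean and SD of compound and empty wells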). The settings on record: low glucose. (In general: Cellular ATP, detected with luciferase, serves as a proxy for viable cell number.)
Experiment [15] deals with Mitogen-activated protein kinase 7 (Homo sapiens) (UniProt Q13164). Kind of experiment: Gal4-ERK5 driven luciferase induction – cell-based, HTS, primary screen (AID 1508626;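 active = luciferase signal above three times the same-plate solvent-only control wells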;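 also: luciferase driven by Gal4-ERK5 fusion binding five Gal4 sites before minimal TATA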). The conditions noted are these: HeLa Gal4-ERK5 transactivation, 18 h, at 5 µM, stronger effect = higher value.
Chain of Mitogen-activated protein kinase 7 (Homo sapiens) (Q13164 whole entry, looked up, the tested form may be a part): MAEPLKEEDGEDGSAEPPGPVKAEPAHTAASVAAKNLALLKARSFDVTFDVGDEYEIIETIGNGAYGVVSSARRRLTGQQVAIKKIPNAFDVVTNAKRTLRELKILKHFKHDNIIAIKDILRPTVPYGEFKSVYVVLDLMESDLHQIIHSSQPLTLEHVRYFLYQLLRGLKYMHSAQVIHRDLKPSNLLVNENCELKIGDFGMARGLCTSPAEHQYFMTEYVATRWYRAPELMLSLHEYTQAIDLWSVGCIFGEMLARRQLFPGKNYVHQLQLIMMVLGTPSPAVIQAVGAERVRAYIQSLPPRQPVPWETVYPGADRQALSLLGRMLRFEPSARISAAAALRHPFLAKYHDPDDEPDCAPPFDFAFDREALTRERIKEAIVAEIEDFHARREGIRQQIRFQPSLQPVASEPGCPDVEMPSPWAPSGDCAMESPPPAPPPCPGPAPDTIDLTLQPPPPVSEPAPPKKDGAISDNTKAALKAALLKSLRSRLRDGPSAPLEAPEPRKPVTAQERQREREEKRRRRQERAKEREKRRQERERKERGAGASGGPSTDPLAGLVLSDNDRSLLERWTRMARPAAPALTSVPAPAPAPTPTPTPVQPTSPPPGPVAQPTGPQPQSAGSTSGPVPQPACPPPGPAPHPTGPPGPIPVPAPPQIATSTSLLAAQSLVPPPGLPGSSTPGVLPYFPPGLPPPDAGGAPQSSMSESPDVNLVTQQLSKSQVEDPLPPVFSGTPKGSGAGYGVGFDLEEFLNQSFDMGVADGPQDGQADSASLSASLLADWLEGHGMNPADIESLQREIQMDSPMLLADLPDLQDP
The nature of experiment [16]: GFP-Q80 aggregate reduction, neuronal-like cells, cell-based, NGF-treated PC12, GFPQ80 (AID 1614).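 Also: lower means fewer inclusions and 0 means no inclusions at all.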 The settings on record: PC12 NGF-treated GFP-polyQ80 inclusion reduction.
Experiment [17] can be described thus: compounds altering circadian rhythm period length – cell-based, LOPAC library, luminescence reporter (AID 2774; call rule not given here;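 also: values are relative to mean of DMSO wells on each plate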). The settings on record: circadian reporter cells, at 7 µM, actives lie on both sides.
A short description of experiment [18]: chitosan synthesis blockers in C. neoformans – flow cytometry, Cibacron Brilliant Red staining (AID 1347148; call rule not given here;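 also: compound exposure lasted three days at 37 degrees C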). The conditions noted are these: Cryptococcus neoformans chitosan, stronger effect = lower value; at 10 µM unless noted.
Experiment [19] deals with NAD(+) hydrolase SARM1 (Homo sapiens) (UniProt Q6SZW1). The experiment can be described thus: blocking NAD cleavage by SARM1 SAM-TIR – cell lysate, NAD-Glo luminescence (AID 1508614;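 active = compound whose remaining NAD level is above about 45 nM, limit read from the data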;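 also: higher remaining NAD means stronger inhibition of SARM1 NADase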). The settings on record: SAM-TIR HEK293T lysate NADase, at 1 µM, stronger effect = higher value.
Chain of NAD(+) hydrolase SARM1 (Homo sapiens) (Q6SZW1 whole entry, looked up): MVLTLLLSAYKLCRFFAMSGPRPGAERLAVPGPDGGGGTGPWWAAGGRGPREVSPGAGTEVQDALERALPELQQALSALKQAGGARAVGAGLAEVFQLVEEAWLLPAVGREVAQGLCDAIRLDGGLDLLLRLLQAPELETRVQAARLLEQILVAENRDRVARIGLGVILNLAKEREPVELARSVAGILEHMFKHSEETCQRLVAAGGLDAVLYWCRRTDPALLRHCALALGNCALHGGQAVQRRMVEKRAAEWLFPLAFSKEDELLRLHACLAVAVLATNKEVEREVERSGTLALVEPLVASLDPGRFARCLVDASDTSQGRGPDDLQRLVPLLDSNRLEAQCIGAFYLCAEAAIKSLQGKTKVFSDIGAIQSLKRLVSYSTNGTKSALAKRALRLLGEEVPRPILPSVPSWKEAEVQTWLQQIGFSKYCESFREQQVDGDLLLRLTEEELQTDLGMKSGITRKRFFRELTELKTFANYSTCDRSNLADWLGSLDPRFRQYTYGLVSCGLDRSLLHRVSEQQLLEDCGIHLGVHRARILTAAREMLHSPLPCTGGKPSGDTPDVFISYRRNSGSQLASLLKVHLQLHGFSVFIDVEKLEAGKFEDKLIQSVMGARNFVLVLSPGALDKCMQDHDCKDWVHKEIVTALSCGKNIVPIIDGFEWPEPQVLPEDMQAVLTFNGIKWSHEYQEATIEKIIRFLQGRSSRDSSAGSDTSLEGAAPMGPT
Experiment [20] deals with Hepatitis C virus NS3 helicase. The experiment can be described thus: blockers of NS3h binding to ssDNA – biochemical, fluorescence polarization, LOPAC1280 library, primary screen (AID 687035; in the data active = inhibition above about 37%). The settings on record: Purified HCV NS3 helicase, Cy5-dT15 ssDNA binding fluorescence polarization; stronger effect = higher value; concentration not given here.
The nature of experiment [21]: compounds altering Cy5-DNA-NS3h complex signal – biochemical, LOPAC1280, artefact control for HCV NS3 helicase inhibitor project (AID 687037; call rule not given here). The conditions noted are these: Cy5-DNA-NS3h complex fluorescence interference counterscreen. Background: A counterscreen serves to expose hits that act by an unwanted route or on another target.
Experiment [22] can be described thus: blockers of cellular phospholipid synthesis – cell-based, LOPAC library, screen 4, primary screen (AID 1347384; call rule not given here). The conditions noted are these: animal cells, phospholipid biosynthesis inhibition screen; at 10 µM.
Experiment [23] in a line: galactose survival enhancers in mitochondrial complex I cybrids – cell-based, galactose medium, ATP luminescence, primary screen (AID 1645843;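 active = z-score of at least 1.8 in each of two replicates, scored against plate mean and spread of sample wells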;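 also: positive z means more ATP and so rescue of galactose-driven cybrid death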). The settings on record: complex I mutant cybrid cells, 72 h, stronger effect = higher value.
The mark [24] stands for this setting: stronger effect = lower value, cell number ratio, induced over uninduced.
Where [25] appears, read: measured here: relative caspase fold change +Dox/-Dox.
Setting [26] is: measured here: total cells with miR-34 induction, stronger effect = lower value.
Where [27] appears, read: measured here: total cells without miR-34 induction.
The mark [28] stands for this setting: MELAS cybrid survival, CellTiter-Glo 48 h, stronger effect = higher value.
The mark [29] stands for this setting: Rieske KO mouse fibroblast survival, CellTiter-Glo 72 h.

Chain of 6-phosphogluconate dehydrogenase, decarboxylating (Homo sapiens) (P52209 whole entry, looked up): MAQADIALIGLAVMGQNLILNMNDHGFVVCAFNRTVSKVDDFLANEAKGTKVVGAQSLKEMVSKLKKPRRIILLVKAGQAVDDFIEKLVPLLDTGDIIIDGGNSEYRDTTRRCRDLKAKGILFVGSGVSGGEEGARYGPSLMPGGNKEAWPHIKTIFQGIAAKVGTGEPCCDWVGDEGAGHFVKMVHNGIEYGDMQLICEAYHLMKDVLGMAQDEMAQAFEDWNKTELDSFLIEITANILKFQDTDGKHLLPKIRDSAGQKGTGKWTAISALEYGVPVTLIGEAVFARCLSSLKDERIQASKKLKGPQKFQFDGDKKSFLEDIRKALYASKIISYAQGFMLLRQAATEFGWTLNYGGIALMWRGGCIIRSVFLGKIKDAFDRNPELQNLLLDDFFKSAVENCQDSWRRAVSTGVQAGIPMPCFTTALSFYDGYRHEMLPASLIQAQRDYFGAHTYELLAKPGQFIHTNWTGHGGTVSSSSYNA

Take `CCOc1ccc2c(c1)C(C)=CC(C)(C)N2`: the fluorescence slope change in experiment [1] was 16.6% (inactive). Besides, the inhibition is 14.7% in [2] and 17.3% (inactive) in experiment [12]. Moreover, the score in experiment [3] was 0.77. In experiment [4], this molecule displayed a rescue above control of 5.1. In addition, the cytochrome c release ratio in experiment [5] stood at 0.79. Also, the inhibition of aggregation in experiment [6] stood at 25.8%. In experiment [7], this molecule returned a normalised LDH release of 1.06. In addition, the glutamate uptake change in experiment [8] was 23.6%. Besides, the aggregation suppression score in [9] was determined as 0.616. The survival in experiment [10] is 2.08 (inactive). For the same molecule, in [11], the parasite load remaining was 29.9% (inactive). For the same molecule, the viability in experiment [11] was 95.9%. Besides, the values for the fold change in [13] (setting [24]) and in experiment [13] (setting [25]) were 0.841 (inactive) and 1.09, respectively. The cell count worked out at 8590 in experiment [13] (setting [26]) and 10200 in [13] (setting [27]). In addition, the z-score is 1.71 (inactive) in experiment [14] (setting [28]) and 0.609 in experiment [14] (setting [29]). The luciferase signal in [15] was 48 AU (inactive).
Regarding `NCCCCCCNS(=O)(=O)c1cccc2c(Cl)cccc12`, the inhibition in [2] is -15.2% and 22.6% and 2.95%; in experiment [12] it was 8.63% (inactive). Moreover, in experiment [3], the score is 1.04 and 1.62 and 0.88. The rescue above control in experiment [4] was 4.12 and -5.26 and -2.52. Further, the cytochrome c release ratio in experiment [5] was 1.16 and 0.95 and 1.09. The inhibition of aggregation in experiment [6] is 51% and 55.6% and 36.6%. Moreover, the glutamate uptake change in [8] is 18.7% and -10.2% and 14.1%. Moreover, the inclusion score in [16] was 1. Besides, the aggregation suppression score in experiment [9] was 0.802 and 0.897 and 0.965. The period change in experiment [17] is 0.025 h (inactive). Moreover, the fold change in experiment [13] (setting [24]) is 0.955 (inactive); in experiment [13] (setting [25]), 0.859. Further, the cell count in experiment [13] (setting [26]) is 4060; in experiment [13] (setting [27]), 4250. In [18], the fold fluorescence was 9.13 [at 132.5 µM] (inactive).
`CN1[C@@H]2CC[C@H]1CC(OC(=O)[C@H](CO)c1ccccc1)C2` (some centres not stated): the fluorescence slope change in experiment [1] was 17.8% (inactive). For the same molecule, the parasite load remaining in experiment [11] was 60.1% (inactive). Besides, in experiment [11], the viability is 43.8%. In experiment [12], the inhibition is -17.7% (inactive). Also, the fold change was 0.891 (inactive) in [13] (setting [24]) and 1.14 in experiment [13] (setting [25]). The cell count in experiment [13] (setting [26]) was determined as 8370; in experiment [13] (setting [27]), 9390. The z-score in [14] (setting [28]) was -0.995 (inactive); in [14] (setting [29]) it was -0.351. Moreover, the remaining NAD in experiment [19] is 10 nM (inactive). For the same molecule, in [15], the luciferase signal was 144 AU (inactive).
As to `NCC[C@H](O)C(=O)N[C@@H]1C[C@H](N)[C@@H](O[C@H]2O[C@H](CN)[C@@H](O)[C@H](O)[C@H]2O)[C@H](O)[C@H]1O[C@H]1O[C@H](CO)[C@@H](O)[C@H](N)[C@H]1O`, the parasite load remaining in experiment [11] was 126% (inactive). Moreover, the viability in experiment [11] was determined as 113%. Further, in experiment [12], the inhibition was -15.3% (inactive). In addition, the fold change in experiment [13] (setting [24]) was 0.816 (inactive); in [13] (setting [25]), 1.79. Also, the cell count in experiment [13] (setting [26]) stood at 8210; in experiment [13] (setting [27]), 10100. The values for the z-score in experiment [14] (setting [28]) and in experiment [14] (setting [29]) were -0.451 (inactive) and -0.0793, respectively. In [19], the remaining NAD was 10 nM (inactive). The luciferase signal in [15] is 60 AU (inactive).
Turning to `C[N+]1(C)[C@@H]2CC[C@H]1CC(OC(=O)C(O)c1ccccc1)C2` (some centres not stated), the inhibition in experiment [12] was -20.5% (inactive). The fold change was 0.938 (inactive) in experiment [13] (setting [24]) and 0.48 in experiment [13] (setting [25]). Also, the cell count in experiment [13] (setting [26]) turned out to be 8390; in experiment [13] (setting [27]) it was 8940. In addition, the results for the z-score in experiment [14] (setting [28]) and in [14] (setting [29]) were -0.289 (inactive) and -0.189, respectively. The remaining NAD in [19] is 10 nM (inactive). The luciferase signal in experiment [15] was 20 AU (inactive).
For the molecule `CSC(N)=NCCC[C@H](N)C(=O)O`, in experiment [17], the period change was 0.125 h (inactive). The inhibition was -3% (inactive) in experiment [20] and -13.5% (inactive) in [12]. For the same molecule, in experiment [21], the fluorescence ratio (interference) is 1 (inactive). Moreover, the fold change in experiment [13] (setting [24]) was 1.1 (inactive) and 0.994 (inactive); in experiment [13] (setting [25]), 0.973 and 0.749. The cell count in [13] (setting [26]) was 11000 and 6220; in experiment [13] (setting [27]), 10000 and 6260. Besides, the molecule was called inactive in experiment [22]. In addition, the z-score in [23] was 0.215 (inactive).
